# Compound activity from PubChem BioAssay.
# Pf growth 96h = P. falciparum growth inhibition at 96 hour, primary screen for plastid delayed-death inhibitors | P. falciparum luciferase reporter growth, 96 h | Potency, µM (top dose mostly 28.7 µM), without a hit: top-dose activity change, negative = inhibition, actives largely listed as inhibitors | 320,000 tested, 6.9% active; note: potency is the fitted concentration of half-maximal effect; % is set by controls: 0 for no effect and ±100 for the full control effect
#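 Plates of compound plus infected erythrocytes (2% hematocrit, 0.05% parasitemia final) incubate 96 hours, 37 C, 5% CO2. Detection reagent added; reduced luminescence from the parasites' luciferase reporter flags inhibition.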
# NS1 function inh = inhibitors of influenza NS1 protein function; Potency, µM (titrated, usually from 46.1 µM), for inactives: at the top dose activity, positive = more growth; 270,000 tested, 0.4% active; calls by dose curve; note: potency is the fitted concentration of half-maximal effect; actives are rising curves; nearly all actives have a fitted effect of over 50% in size
#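 Compounds were scored for reversing the slow growth caused by influenza A NS1 in S. cerevisiae, measured by optical density at 600 nm. Assay medium contained 2% galactose at pH 6.0; NS1-free yeast of the same strain were the positive control.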
# Cycloheximide cs = counter-screen for Shiga toxin inhibitors: cycloheximide protein synthesis inhibition | 300,000 tested, 12% active | max response, % | cell reporter, cycloheximide protein synthesis inhibition counterscreen | AID 2314; in the data active = max response mostly above about 13%, no sharp cut-off; inactive = mostly below about 14%; note: read at 38.3 µM for the half of the compounds with a filed dose; 0% is about no effect
# Sm TGR inh = S. mansoni TGR enzyme inhibition; AID 485364; Q962Y6; Potency, µM (top dose mostly 114 µM), for inactives: at the top dose activity change, negative = inhibition, actives largely listed as inhibitors; purified TGR, DTNB reduction, TNB absorbance 405 nm; 360,000 tested, 3% active; note: potency is the fitted concentration of half-maximal effect; % is set by controls: 0 for no effect and ±100 for the full control effect; nearly all actives have a fitted effect of over 60% in size
#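 TGR 20 nM + NADPH 100 uM (dispensed conc.), cpd preinc 15 min RT; start with NADPH (500 uM addition) then DTNB (15 mM addition). Kinetic TNB absorbance, 405 nm filter. Four-parameter Hill fit across titration.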
# Pf growth 48h = inhibits P. falciparum growth in the first generation, 48 h; 310,000 tested, 5.9% active; Potency, µM (series often up to 28.7 µM), inactives show at the top dose activity change, negative = inhibition, usual class: inhibitors; P. falciparum luciferase growth in erythrocytes, 48 h; note: potency is the fitted concentration of half-maximal effect; % is set by controls: 0 for no effect and ±100 for the full control effect
#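 Parasite viability was followed by luminescence of a genomically integrated firefly luciferase. Cultures held 0.1% parasitemia at 2% hematocrit (final), incubated under 5% CO2 at 37 C.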
# Shiga inhibitor = inhibitors of Shiga toxin in Vero cells; Vero cells, Shiga toxin protein synthesis inhibition reporter; inhibition, % at 38.7 µM; 290,000 tested, 9.2% active; AID 2315; in the data active = inhibition mostly above about 28%, no sharp cut-off; inactive = mostly below about 43%; note: 0% is about no effect
# * hit, by the source's call; i = inactive; ? = inconclusive; · = not tested or not shown. The list is not random: actives were taken first. Their share in the collection is about 21%. Unless noted, calls come from the whole dose curve; as a rule, active = well fitted curve in the direction sought with a large enough effect; inconclusive = small, poorly fitted or top-dose-only effect, or another doubt; inactive = no such curve, though single readings can be large; an effect the other way counts as inactive or inconclusive.
SMILES,Pf growth 96h,NS1 function inh,Cycloheximide cs,Sm TGR inh,Pf growth 48h,Shiga inhibitor
COc1ccc(C(=O)OCC(=O)Nc2sccc2C(N)=O)cc1OC,21%,2%,9.3*,-4%,17%,8
O=C(COC(=O)Cc1ccc(S(=O)(=O)N2CCOCC2)s1)Nc1ccc([N+](=O)[O-])cc1,?,·,·,-9%,?,·
Cc1ccc(NC(=O)C2CCCN(c3ncnc4c3nc3n4CCCCC3)C2)nc1 (stereo not drawn),1%,-47%,-2,-1%,?,-13
CCOC(=O)c1ccc(-c2ccc(/C=N/NC(=O)CN(c3cccc(C)c3)S(C)(=O)=O)o2)cc1,?,-28%,2,4%,52%,-5
Cn1ncc(Br)c1C(=O)N/N=C/c1ccc(OS(=O)(=O)c2ccccc2)cc1,-2%,3%,6,8%,7%,8
O=C(Nc1ccc(-c2nc3ccccc3s2)cc1)c1cc(-n2cnnc2)ccc1Cl,7.4µM*,19%,27*,7%,9.3µM*,19
O=C(Nc1ccc(OCC(=O)N2CCOCC2)cc1)c1cccc(Cl)c1,-3%,5%,20,-8%,2%,26*
O=C(COC(=O)c1cccc(-n2cnnn2)c1)c1ccc(Br)cc1,95%,·,·,-2%,141%,·
CCNC(=O)c1ccc(NC(=O)CC2SC(N3CCCCC3)=NC2=O)cc1 (stereo not drawn),1%,·,·,2%,15%,·
CCCCOc1ccc(C(=O)NCC(=O)NCCOc2ccc(C)cc2)cc1,-2%,·,·,4%,-3%,·
Cc1nc(Nc2cccc(Cl)c2)c2oc3ccccc3c2n1,?,-42%,20*,1%,-58%,31*
CCCCCC(=O)Nc1cc2[nH]c(=O)cc(COC)c2cc1C,3%,16%,-3,13%,21%,31
O=C(Nn1cnc2ccccc2c1=O)c1c(F)cccc1F,3%,-4%,-2,6%,13%,3
COc1cc(C2c3cc4c(cc3C(O[C@@H]3OC5COC(c6cccs6)OC5C(O)C3O)C3COC(=O)C23)OCO4)cc(OC)c1O (stereo partly drawn),0.48µM*,·,·,·,0.54µM*,·
COc1ccc(CCNC(=O)C(=O)NCC(c2cccs2)S(=O)(=O)c2cccs2)cc1 (stereo not drawn),·,·,·,28µM*,·,·
COc1ccc(-c2cc(C(=O)NC3CCCCC3)no2)cc1OC,4%,0%,-3,-5%,9%,4
Cc1ccc(O)c(-c2cc(-c3cccc(F)c3)n[nH]2)c1,·,-88%,24*,19%,8.3µM*,60
C(=N\Nc1ccc2nncn2n1)/c1ccccn1,9.3µM*,1%,6,20%,-75%,13
Cc1c(NC(=O)c2ccccc2)cc(C(C)C)c(O)c1S(=O)(=O)c1ccc(Cl)cc1,·,·,·,-2%,·,·
CCOc1ccc(NC(=O)c2ccccc2OC)cc1,·,-14%,40*,-1%,77%,68
CC(Nc1ccc2c(c1)OCCO2)C(=O)Nc1ccc2c(c1)OCO2 (stereo not drawn),33%,·,18,-7%,28%,36
Cc1cc(NC(=O)CSc2nnc(COc3ccccc3)n2Cc2ccco2)no1,8.3µM*,4%,-3,-8%,-16%,-5
COC(=O)c1cc(NC(=O)c2cccc(Cl)c2)c(=O)oc1/C=C/Nc1cc(C)cc(C)c1,44%,·,16,-15%,i,57*
O=C(CCCC(=O)Nc1cccc(Br)c1)N/N=C/c1cc([N+](=O)[O-])ccc1O,34%,-3%,1,9%,10µM*,4
Cc1ccc(NC(=O)NCCN2C(=O)C3C4C=CC(C4)C3C2=O)cc1 (stereo not drawn),?,4%,112*,1%,·,134*
SMILES,Pf growth 96h,NS1 function inh,Cycloheximide cs,Sm TGR inh,Pf growth 48h,Shiga inhibitor
COc1ccc(OC)c(NC(=O)c2nc(S(=O)(=O)Cc3ccc(F)cc3)ncc2Cl)c1,·,·,·,3.2µM*,·,·
Fc1ccc(-c2nc(-c3cccs3)no2)cc1,124%,-7%,44*,3%,157%,127*
C#CC[N+]1(CC#Cc2ccccc2)CCCCC1,0%,·,-5,?,?,1
COCCn1c(-c2ccc(SC)cc2)nc2c1c(=O)[nH]c(=O)n2CC(C)C,4%,6%,24*,25%,-49%,25
Cc1cc(C)c(OCCCCN(C)C)c(Br)c1,6%,-1%,-1,·,-14%,-7
Cc1ccc(N=Nc2c(O)c3ccccc3[nH]c2=O)c(S(=O)(=O)N(C)C)c1,?,-3%,38*,0%,?,43*
COc1cccc(-c2nn(C)c3sc(C(=O)N4CCN(c5cccc(C)c5)C(C)C4)cc23)c1 (stereo not drawn),·,·,·,-9%,·,·
CNC(CC(=O)c1ccc([N+](=O)[O-])cc1)C(Cl)(Cl)Cl (stereo not drawn),i,-24%,7,0.45µM*,36%,-2
